PubChem BioAssay AID1159580 (chemical genetic matrix, 2015)
Out of some 5,500 compounds screened, about 2,000 (36%) were called active. Roughly 18% stayed inconclusive and do not appear here. No stated cut-off is given here; in the data, active means normalized growth mostly below about 0.91 (no sharp cut-off); inconclusive means no clear call, values can overlap the other calls; inactive means mostly above about 0.92. The list shows a part of the results.

Assay: chemical genetic growth profiling, strain panel (AID 1159580);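 further: tested at 20 µM; growth read once vehicle control cultures reached saturation at 30 °C; 1 = growth at the plate median or of vehicle wells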
Conditions: growth OD

Measured: normalized growth

O=c1c(O)cc([C@H]2Oc3cc(O)cc(O)c3C[C@H]2O)cc2c([C@H]3Oc4cc(O)cc(O)c4C[C@H]3O)cc(O)c(O)c12
inactive: S. cerevisiae deletion strains, locus YJR066W, strain TOR1, stronger effect = lower value 0.921 | S. cerevisiae deletion strains, locus YKL009W, strain mrt4, stronger effect = lower value 1.09 | S. cerevisiae deletion strains, locus YKL068W, stronger effect = lower value 1.01 | S. cerevisiae deletion strains, locus YKL160W, strain elf1, stronger effect = lower value 1.01 | S. cerevisiae deletion strains, locus YKL190W, strain CNB1, stronger effect = lower value 1.02 | S. cerevisiae deletion strains, locus YKR001C, strain vps1, stronger effect = lower value 1.02 | S. cerevisiae deletion strains, locus YKR026C, strain gcn3, stronger effect = lower value 0.987 | S. cerevisiae deletion strains, locus YKR091W, strain srl3, stronger effect = lower value 1.03 | S. cerevisiae deletion strains, locus YLL001W, strain dnm1, stronger effect = lower value 1.03 | S. cerevisiae deletion strains, locus YLL026W, stronger effect = lower value 1.04 | S. cerevisiae deletion strains, locus YLL041C, strain sdh2, stronger effect = lower value 1.03 | S. cerevisiae deletion strains, locus YLR027C, strain aat2, stronger effect = lower value 1.02 | S. cerevisiae deletion strains, locus YLR039C, strain RIC1, stronger effect = lower value 1.15 | S. cerevisiae deletion strains, locus YLR058C, strain SHM2, stronger effect = lower value 1 | S. cerevisiae deletion strains, locus YLR102C, strain apc9, stronger effect = lower value 1.02 | S. cerevisiae deletion strains, locus YLR113W, strain HOG1, stronger effect = lower value 1.03 | S. cerevisiae deletion strains, locus YLR221C, strain rsa3, stronger effect = lower value 1.03 | S. cerevisiae deletion strains, locus YLR258W, strain gsy2, stronger effect = lower value 1.02 | S. cerevisiae deletion strains, locus YLR262C, strain YPT6 (second series), stronger effect = lower value 1.06 | S. cerevisiae deletion strains, locus YLR262C, strain YPT6, stronger effect = lower value 1.19 | S. cerevisiae deletion strains, locus YLR268W, strain sec22, stronger effect = lower value 1.03 | S. cerevisiae deletion strains, locus YLR320W, strain mms22, stronger effect = lower value 1.07 | S. cerevisiae deletion strains, locus YLR342W, strain FKS1 (second series), stronger effect = lower value 1.01 | S. cerevisiae deletion strains, locus YLR342W, strain FKS1, stronger effect = lower value 1.01 | S. cerevisiae deletion strains, locus YLR357W, strain rsc2, stronger effect = lower value 0.989 | S. cerevisiae deletion strains, locus YLR370C, strain arc18, stronger effect = lower value 1.01 | S. cerevisiae deletion strains, locus YLR371W, strain rom2, stronger effect = lower value 0.977 | S. cerevisiae deletion strains, locus YLR384C, strain iki3, stronger effect = lower value 1.03 | S. cerevisiae deletion strains, locus YLR418C, strain cdc73, stronger effect = lower value 1.03 | S. cerevisiae deletion strains, locus YML016C, strain PPZ1, stronger effect = lower value 1 | S. cerevisiae deletion strains, locus YML032C, strain rad52, stronger effect = lower value 1.02 | S. cerevisiae deletion strains, locus YML120C, strain ndi1, stronger effect = lower value 1.03 | S. cerevisiae deletion strains, locus YML124C, strain tub3, stronger effect = lower value 1.02 | S. cerevisiae deletion strains, locus YMR058W, strain fet3, stronger effect = lower value 0.955 | S. cerevisiae deletion strains, locus YMR078C, strain ctf18, stronger effect = lower value 1.02 | S. cerevisiae deletion strains, locus YMR125W, strain sto1, stronger effect = lower value 1.03 | S. cerevisiae deletion strains, locus YMR129W, stronger effect = lower value 1.04 | S. cerevisiae deletion strains, locus YMR205C, strain PFK2, stronger effect = lower value 1.09 | S. cerevisiae deletion strains, locus YMR223W, strain ubp8, stronger effect = lower value 1 | S. cerevisiae deletion strains, locus YMR231W, strain pep5, stronger effect = lower value 1.02 | S. cerevisiae deletion strains, locus YMR263W, strain SAP30, stronger effect = lower value 1.03 | S. cerevisiae deletion strains, locus YMR307W, strain GAS1, stronger effect = lower value 0.915 | S. cerevisiae deletion strains, locus YNL067W, strain RPL9B, stronger effect = lower value 1.02 | S. cerevisiae deletion strains, locus YNL071W, strain lat1, stronger effect = lower value 1.05 | S. cerevisiae deletion strains, locus YNL183C, strain NPR1, stronger effect = lower value 0.95 | S. cerevisiae deletion strains, locus YNL209W, strain ssb2, stronger effect = lower value 0.996 | S. cerevisiae deletion strains, locus YNL233W, strain BNI4, stronger effect = lower value 1.04 | S. cerevisiae deletion strains, locus YNL248C, strain rpa49, stronger effect = lower value 0.999 | S. cerevisiae deletion strains, locus YNL250W, strain rad50, stronger effect = lower value 1.05 | S. cerevisiae deletion strains, locus YNL271C, strain bni1, stronger effect = lower value 1 | S. cerevisiae deletion strains, locus YNL298W, strain CLA4, stronger effect = lower value 1.02 | S. cerevisiae deletion strains, locus YNL307C, strain MCK1, stronger effect = lower value 1.02 | S. cerevisiae deletion strains, locus YNL322C, strain KRE1 (second series), stronger effect = lower value 1.07 | S. cerevisiae deletion strains, locus YNL322C, strain KRE1, stronger effect = lower value 1.01 | S. cerevisiae deletion strains, locus YNR049C, strain mso1, stronger effect = lower value 1.04 | S. cerevisiae deletion strains, locus YNR052C, strain pop2, stronger effect = lower value 0.963 | S. cerevisiae deletion strains, locus YOL006C, strain TOP1, stronger effect = lower value 1.03 | S. cerevisiae deletion strains, locus YOL012C, strain htz1 1.21 | S. cerevisiae deletion strains, locus YOL147C, strain pex11, stronger effect = lower value 1.01 | S. cerevisiae deletion strains, locus YOR001W, strain rrp6, stronger effect = lower value 1.03 | S. cerevisiae deletion strains, locus YOR061W, strain CKA2, stronger effect = lower value 1.02 | S. cerevisiae deletion strains, locus YOR069W, strain VPS5, stronger effect = lower value 1 | S. cerevisiae deletion strains, locus YOR070C, strain gyp1, stronger effect = lower value 1.01 | S. cerevisiae deletion strains, locus YOR080W, strain dia2, stronger effect = lower value 1.06 | S. cerevisiae deletion strains, locus YOR083W, strain WHI5, stronger effect = lower value 1.01 | S. cerevisiae deletion strains, locus YOR106W, strain vam3, stronger effect = lower value 1.04 | S. cerevisiae deletion strains, locus YOR136W, strain idh2, stronger effect = lower value 1.02 | S. cerevisiae deletion strains, locus YOR144C, strain elg1, stronger effect = lower value 1.02 | S. cerevisiae deletion strains, locus YOR184W, strain ser1, stronger effect = lower value 1.06 | S. cerevisiae deletion strains, locus YOR231W, strain MKK1, stronger effect = lower value 1.01 | S. cerevisiae deletion strains, locus YOR265W, strain rbl2, stronger effect = lower value 1.03 | S. cerevisiae deletion strains, locus YOR270C, strain vph1, stronger effect = lower value 1.14 | S. cerevisiae deletion strains, locus YOR290C, strain snf2, stronger effect = lower value 1.01 | S. cerevisiae deletion strains, locus YOR316C, strain cot1, stronger effect = lower value 1.01 | S. cerevisiae deletion strains, locus YPL051W, strain arl3, stronger effect = lower value 1.02 | S. cerevisiae deletion strains, locus YPL078C, strain atp4, stronger effect = lower value 1.01 | S. cerevisiae deletion strains, locus YPL106C, strain sse1, stronger effect = lower value 1 | S. cerevisiae deletion strains, locus YPL240C, strain hsp82, stronger effect = lower value 1.04 | S. cerevisiae deletion strains, locus YPL256C, strain CLN2, stronger effect = lower value 0.992 | S. cerevisiae deletion strains, locus YPR119W, strain clb2, stronger effect = lower value 1.03 | S. cerevisiae deletion strains, locus YPR141C, strain kar3, stronger effect = lower value 0.993 | S. cerevisiae deletion strains, locus YPR163C, strain tif3, stronger effect = lower value 1.01 | S. cerevisiae deletion strains, locus YPR167C, strain met16, stronger effect = lower value 1.02 | S. cerevisiae deletion strains, strain wtn01, stronger effect = lower value 1.03 | S. cerevisiae strains, strain wild type, stronger effect = lower value 0.998
